Laboratory results published in ChEMBL document CHEMBL4513139, “CO-ADD screening of University of Strathclyde (UK) compounds”.
Results with a measured potency or affinity are listed apart.

What was measured:
[1] = test system: Staphylococcus aureus; conditions: Concentration 32 ug.mL-1; ASSAY_TEST Inhibition of Bacterial Growth; detection method Absorption (OD600); MEDIA CAMHB; plate type 384well; NBS; CORNING #3640; time 18 hr
[2] = test system: Escherichia coli; conditions: Concentration 32 ug.mL-1; ASSAY_TEST Inhibition of Bacterial Growth; detection method Absorption (OD600); MEDIA CAMHB; plate type 384well; NBS; CORNING #3640; time 18 hr

| Compound | Inhibition [1] [%] | Inhibition [2] [%] |
| --- | --- | --- |
| Cc1ncc(CNc2ccc(Cl)cc2)c(N)n1 | -1.15 | 2.07 |
| Cc1ncc(CNc2ccc(F)cc2)c(N)n1 | 25.09 | -15.16 |
| Cc1ncc(CNc2ccc(C(F)(F)F)cc2)c(N)n1 | -6.95 | -11.04 |
| COc1ccc(/C=C(/C(=O)Nc2cc(C(=O)Nc3cc(C(=O)NCCCN(C)C)n(C)c3)n(C)c2)c2ccc(OC)cc2)cc1.O=C(O)C(F)(F)F | 49.85 | -8.57 |
